Measurements reported in the supplement of paper PMC10338343.
± gives the standard deviation.

What follows are sequences tested on MILI (PIWIL2) piRISC loaded with piRNA #1 (26 nt) (assay: pre-steady-state target cleavage rate (min^-1); guide: piRNA #1 5'p-UGAGGUAGUAGGUUGUAUAGUAUCCA; MIWI and MILI are mouse PIWI proteins and EfPiwi is from a freshwater sponge; tags in brackets are library labels; higher = faster piRNA-guided slicing of the target). Conditions: auxiliary factor: 500 nM mouse GTSF1.
Summary of the method: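 Active affinity-purified piRISC carrying one synthetic guide (1 nM) was mixed with a transcribed, DNA-blocked target RNA library […] in HEPES–potassium acetate buffer at 33 °C for 0–8 or 0–960 min, with or without 500 nM GTSF1 partner protein. Uncleaved targets were then sequenced and normalised to depth and to weakly complementary targets. Three trials were pooled, and k3 was capped at 0.0001 min^-1. A burst-and-steady-state fit was applied to obtain the pre-steady-state cleavage rate.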
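Further: 1 nM active piRISC with 0.1 nM target library at 33 °C single turnover.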

Row | Sequence | pre-steady-state target cleavage rate
1 | GGAGACCUAUGAUAUCAUGGUACUACCUCA | < 0.0001
2 | GGAGACCAUACUAAACAAGCUACUACCUCA | 0.236 ± 0.018
3 | GGAGACCUAUGAAUAGAAGCUACUACCUCA | 0.0046 ± 0.0022
4 | GGAGACCUAUGAUAUGUACCUACACCUCA | < 0.0001
5 | GGAGACCUAUGUAUACAUCGUACUACCUCA | 0.00791 ± 0.003
6 | GGAGACCUAUGAUAUCAAGCUACUACCUGA | 0.00472 ± 0.003
7 | GGAGACCUAUGUAUCACAACCUACUACCUCA | 0.0102 ± 0.003
8 | GGAGACCUUACUUACAACCUACUACCUCA | 0.0198 ± 0.0056
9 | GGAGACCUAUGUAUAGCAACCUACUACCUCA | 0.0101 ± 0.003
10 | GGAGACCUAUGAUUACAACCUACUACUCUCA | 0.00541 ± 0.0034
11 | GGAGACCAUACAAUACAACCUACUUCCUCA | 0.125 ± 0.016
12 | GGAGACCUAUGUAUACAACCUACUACGAGA | 0.013 ± 0.0047
13 | GGAGACCUAACUAUUCAAGCUACUACCUCA | 0.217 ± 0.027
14 | GGAGUGGAUACUAUACAAGCUACUUCCUCA | 0.0765 ± 0.0095
15 | GGAGUCGAUACUAUACAACCUACUACCUGA | 0.0703 ± 0.011
16 | GGAGACCUAUGUAUACAACCUACUACACUCA | 0.12 ± 0.018
17 | GGAGACGAUACUAUACUACGUACUACCUCA | 0.0345 ± 0.004
18 | GGAGACCUAUCUAUACAACCUACAAGCUCA | 0.0435 ± 0.012
19 | GGAGACCUAUGAAUAACAACCUACUACCUCA | 0.00368 ± 0.0026
20 | GGAGACCUUACUAUACAACCUAACUACCUCA | 0.0162 ± 0.0034

Row | Sequence | pre-steady-state target cleavage rate
21 | GGAGACCUAUGAUAACAACCUACUCACCUCA | 0.00465 ± 0.0027
22 | GGAGUGGAUACUAUAGAACCUACUAGCUCA | 0.00733 ± 0.0025
23 | GGAGACCUAUGAUUACAAGCUACUACCUCA | 0.0262 ± 0.0067
24 | GGAGACGAUACUAUACAACCUACAUGCUCA | 0.0563 ± 0.016
25 | GGAGUGGAUACUUUACAACCUACUAGCUCA | 0.0406 ± 0.0075
26 | GGAGACCUUACUAACAACCUACUACCUCA | 0.0824 ± 0.016
27 | GGAGACCUAUCUAUACUUGCUACUACCUCA | 0.0151 ± 0.0031
28 | GGAGACCUAUGAUAUGUUCAUACUACCUCA | < 0.0001
29 | GGAGACCAUUGUAUACAACCUACUACCUCA | 0.0325 ± 0.0067
30 | GGAGACGAUACUAAAGAACCUACUACCUCA | 0.166 ± 0.011
31 | GGAGUGGAUACAUAUACAACCUACUACCUCA | 0.114 ± 0.011
32 | GGAGACCUAUGAAUACAACCUAUUACCUCA | 0.00604 ± 0.003
33 | GGAGACCUAUCUAUACAACCGACUACCUCA | 0.0049 ± 0.003
34 | GGAGACCUUACAUAACAACCUACUACCUCA | 0.013 ± 0.0048
35 | GGAGACCUAUGUAUACAACCUACUUCCUGA | 0.00819 ± 0.0021
36 | GGAGACCUAUGAUUACAACCUACUAACCUCA | 0.0091 ± 0.0025
37 | GGAGACCAUACUAUACAACCUAGUACCACA | 0.00768 ± 0.0041
38 | GGAGACCUAUGAAUACUUCCUACUACCUCA | 0.00297 ± 0.0022
39 | GGAGACCUAUCUAUACAACGUACUACGUCA | 0.00657 ± 0.0026
40 | GGAGAGGAUUCUUUACAACCUACUACCUCA | 0.167 ± 0.013
